From PubChem BioAssay come the findings set out here.

In test [1] the target is Cell division control protein 42 homolog (Homo sapiens) (UniProt P60953). The test can be described thus: inhibition of fluorescent GTP binding to constitutively active Cdc42 – biochemical, multiplex bead flow cytometry, Bodipy-FL-GTP, dose response (AID 1333;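 active means fitted half-maximal concentration within the tested dose range, moderate curve steepness, a statistically real signal drop, and little compound fluorescence or tag-binding interference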). (In general: Flow cytometry measures light scatter and fluorescence of single cells or particles in a stream.)
Sequence of Cell division control protein 42 homolog (Homo sapiens) (P60953 whole entry, looked up): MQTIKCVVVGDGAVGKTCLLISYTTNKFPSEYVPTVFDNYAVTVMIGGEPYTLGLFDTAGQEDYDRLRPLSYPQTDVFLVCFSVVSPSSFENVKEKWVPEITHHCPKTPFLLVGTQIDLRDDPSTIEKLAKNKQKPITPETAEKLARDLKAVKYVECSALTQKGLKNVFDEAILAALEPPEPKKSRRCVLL
The target is the same in test [2]. The test can be described thus: inhibition of fluorescent GTP binding to wildtype Cdc42 – biochemical, multiplex bead flow cytometry, Bodipy-FL-GTP, dose response (AID 1334;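 active means fitted half-maximal concentration within the tested range, moderate curve steepness, significant signal drop, and little compound fluorescence or bead-linkage interference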). To be noted: bead-based flow cytometry, Bodipy-FL-GTP binding to GST-Cdc42; at 100 µM (top of the series) unless noted.
Test [3] has as its target GTPase HRas (Homo sapiens) (UniProt P01112). The test can be described thus: Ras wt fluorescent GTP loading blockade – biochemical, wildtype, multiplex bead flow cytometry, dose response (AID 1335;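 active means fitted half-maximal concentration within 10 nM to 100 µM, steepness 0.5 to 2, significant signal drop, low assay interference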). Conditions: bead-based flow cytometry, Bodipy-GTP binding to GST-Ras; at 100 µM (top of the series) unless noted.
Test [4] concerns Ras-related protein Rab-7a (dog), GTP binding. The test can be described thus: blockers of fluorescent GTP binding to Rab7 – biochemical, wildtype, multiplex bead flow cytometry, dose response (AID 1336; call rule not given here).
The target of test [5] is Ras-related C3 botulinum toxin substrate 1 (Homo sapiens) (UniProt P63000). In words: inhibition of wildtype Rac1 nucleotide loading – biochemical, multiplex bead flow cytometry, dose response (AID 1340). Conditions: GST-Rac1 beads, Bodipy-FL-GTP binding; at 100 µM (top of the series) unless noted.
The target of test [6] is GTPase HRas (Homo sapiens) (UniProt P01112). In words: blockade of GTP loading onto mutant Ras – biochemical, activated mutant, multiplex bead flow cytometry, dose response (AID 1341;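 active means dose-response curve with midpoint inside the tested range, moderate steepness, significant amplitude and little compound fluorescence or bead-attachment interference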;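 further: GST-tagged constitutively activated Ras mutant immobilized on beads and multiplexed with other GTPases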).
Sequence of GTPase HRas (Homo sapiens) (P01112 whole entry, looked up): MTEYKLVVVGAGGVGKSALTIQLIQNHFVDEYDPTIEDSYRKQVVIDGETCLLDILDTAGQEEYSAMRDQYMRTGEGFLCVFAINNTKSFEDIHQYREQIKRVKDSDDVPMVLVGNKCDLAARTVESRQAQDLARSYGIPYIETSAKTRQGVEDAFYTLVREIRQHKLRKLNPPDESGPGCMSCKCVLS

For part of these data: Results with a measured potency or affinity are listed apart. The source made the active and inactive calls.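 How the source made its calls, unless noted: active means dose curve with midpoint inside tested range, moderate steepness, plateau gap beyond fit error, low compound glow and bead-link interference; inactive means the rest.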

`Cc1nc2c(-c3ccc(Cl)cc3)c(C)[nH]n2c(=O)c1Cc1ccccc1`: the molecule was called inactive in test [1], in test [4] and in test [6]. Further, the fluorescence, percent of control (lower = inhibition) in test [2] is 34.5%. Further, the GTP binding, percent of control in test [3] was 75.9%. For the same molecule, the GTP binding signal, raw median fluorescence (lower = inhibition) (MCF (arbitrary fluorescence units)) in test [5] was found to be 158.

Take `C=CCNC(=O)c1cc2c(=O)n3cc(C)ccc3nc2nc1NCC1CCCO1` (stereo not given): the result in test [1], in test [4] and in test [6] was inactive. Moreover, the fluorescence, percent of control (lower = inhibition) in test [2] is 51.6%. In test [3], the GTP binding, percent of control came to 58.6%. The GTP binding signal, raw median fluorescence (lower = inhibition) (MCF (arbitrary fluorescence units)) in test [5] turned out to be 226.

As to `Clc1ccccc1-c1ccc(/C=N/Nc2nncc(-c3ccccc3)n2)o1`, the molecule was called inactive in test [1], in test [4] and in test [6]. The fluorescence, percent of control (lower = inhibition) in test [2] was determined as 39%. Further, the GTP binding, percent of control in test [3] was 89.5%. The molecule further returned a GTP binding signal, raw median fluorescence (lower = inhibition) (MCF (arbitrary fluorescence units)) in test [5] of 220.

On to `O=C(Nc1cccc(-c2ccc3nncn3n2)c1)c1ccco1`, for which the molecule was called inactive in test [1], in test [4] and in test [6]. In test [2], this molecule had a fluorescence, percent of control (lower = inhibition) of 32.1%. Besides, the GTP binding, percent of control in test [3] came to 73%. In addition, the GTP binding signal, raw median fluorescence (lower = inhibition) (MCF (arbitrary fluorescence units)) in test [5] came to 157.

`O=C(Nc1c(F)cccc1F)c1cnc(N2CCN(c3ccccn3)CC2)c2ccccc12`: the molecule was classed as inactive in test [1], in test [4] and in test [6]. Moreover, the fluorescence, percent of control (lower = inhibition) in test [2] is 97%. The same molecule registered a GTP binding, percent of control in test [3] of 199%. In addition, in test [5], the GTP binding signal, raw median fluorescence (lower = inhibition) (MCF (arbitrary fluorescence units)) is 217.

For the molecule `CN1CCN(c2ccccc2NC(=O)c2ccc(-c3cccc([N+](=O)[O-])c3)o2)CC1`, the molecule was called inactive in test [1], in test [4] and in test [6]. Moreover, the fluorescence, percent of control (lower = inhibition) in test [2] is 40.2%. In test [3], this molecule gave a GTP binding, percent of control of 93.9%. Also, in test [5], the GTP binding signal, raw median fluorescence (lower = inhibition) (MCF (arbitrary fluorescence units)) was found to be 308.

Consider `COc1cc(/C=C(\C#N)c2nc3ccc(C)cc3[nH]2)cc([N+](=O)[O-])c1O`, for which the call in test [1], in test [4] and in test [6] was inactive. Also, the fluorescence, percent of control (lower = inhibition) in test [2] came out at 25.3%. In addition, the GTP binding, percent of control in test [3] turned out to be 61.6%. In test [5], the GTP binding signal, raw median fluorescence (lower = inhibition) (MCF (arbitrary fluorescence units)) was found to be 151.

Turning to `Cc1ccccc1OCCn1cc(C(=O)O)c2ccccc21`, the result in test [1], in test [4] and in test [6] was inactive. Besides, the fluorescence, percent of control (lower = inhibition) in test [2] is 96.9%. Moreover, the GTP binding, percent of control in test [3] came to 131%. The same molecule registered a GTP binding signal, raw median fluorescence (lower = inhibition) (MCF (arbitrary fluorescence units)) in test [5] of 83.8.

As to `Cn1cc(C=C2C(=O)CC(C)(C)CC2=O)c2ccccc21`, the molecule was classed as inactive in test [1], in test [4] and in test [6]. Also, the fluorescence, percent of control (lower = inhibition) in test [2] came out at 49.4%. Further, the GTP binding, percent of control in test [3] was determined as 66.4%. The molecule further displayed a GTP binding signal, raw median fluorescence (lower = inhibition) (MCF (arbitrary fluorescence units)) in test [5] of 180.

Take `Cc1cccc(CNc2nc(C)ccc2C(=O)O)c1`: the molecule was classed as inactive in test [1], in test [4] and in test [6]. In test [2], this molecule registered a fluorescence, percent of control (lower = inhibition) of 60.7%. In test [3], this molecule returned a GTP binding, percent of control of 218%. The GTP binding signal, raw median fluorescence (lower = inhibition) (MCF (arbitrary fluorescence units)) in test [5] came out at 58.

For the molecule `O=C(O)C1C(C(=O)Nc2ccc(Cl)cc2)C2C=CC1C21CC1` (stereo not given), the molecule was classed as inactive in test [1], in test [4] and in test [6]. Besides, the fluorescence, percent of control (lower = inhibition) in test [2] was 86.8%. This molecule also showed a GTP binding, percent of control in test [3] of 149%. For the same molecule, the GTP binding signal, raw median fluorescence (lower = inhibition) (MCF (arbitrary fluorescence units)) in test [5] stood at 173.

With `Cc1ccc(C(=O)O)c(NCc2c(C)cccc2C)n1`, the call in test [1], in test [4] and in test [6] was inactive. The molecule also yielded a fluorescence, percent of control (lower = inhibition) in test [2] of 58.8%. Moreover, the GTP binding, percent of control in test [3] came to 224%. Further, in test [5], the GTP binding signal, raw median fluorescence (lower = inhibition) (MCF (arbitrary fluorescence units)) was 54.1.

Consider `CCn1c2ccccc2c2nc3cc(C(=O)O)ccc3nc21`, for which the call in test [1], in test [4] and in test [6] was inactive. Moreover, in test [2], the fluorescence, percent of control (lower = inhibition) came out at 34%. In test [3], this molecule gave a GTP binding, percent of control of 74.6%. The molecule further came in with a GTP binding signal, raw median fluorescence (lower = inhibition) (MCF (arbitrary fluorescence units)) in test [5] of 161.

On to `COc1ccc(-c2nn3c(-c4ccco4)nnc3s2)cc1OC`, for which the call in test [1], in test [4] and in test [6] was inactive. Further, the fluorescence, percent of control (lower = inhibition) in test [2] turned out to be 39.1%. The GTP binding, percent of control in test [3] stood at 132%. The GTP binding signal, raw median fluorescence (lower = inhibition) (MCF (arbitrary fluorescence units)) in test [5] worked out at 143.

Regarding `Cc1ccc(OCCn2c(SCCC(=O)O)nc3ccccc32)cc1`, the molecule was called inactive in test [1], in test [4] and in test [6]. The molecule also yielded a fluorescence, percent of control (lower = inhibition) in test [2] of 61.3%. In test [3], this molecule displayed a GTP binding, percent of control of 88.9%. Moreover, in test [5], the GTP binding signal, raw median fluorescence (lower = inhibition) (MCF (arbitrary fluorescence units)) stood at 34.5.
